# Source: PubChem
# The list is not random: actives were taken first. Their share in the collection is about 2.1%.
# ARNT TACC3 PPI: disruptors of ARNT/TACC3 protein interaction, primary screen, biochemical, AlphaScreen, single concentration; AlphaScreen His-ARNT PAS-B/GST-TACC3 binding, luminescence; TACC3 fragment carries E629A point mutation; AID 623870, 2012; inhibition, % at 9.99 µM; 390,000 compounds, 0.66% hits; Transforming acidic coiled-coil-containing protein 3 (Homo sapiens), Q9Y6A5;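 active = mean inhibition of replicates at least 50% and at least half of replicates each reaching 50%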;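 note: 0% = complete ARNT plus TACC3 wells and 100% = ARNT alone without TACC3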
# PvdQ acylase: P. aeruginosa PvdQ acylase inhibitors, primary screen, biochemical, fluorescence, plate reader and imaging, single point; PvdQ acylase [Pseudomonas aeruginosa LESB58]; purified PvdQ acylase; inhibition, % at 10 µM; 340,000 compounds, 0.063% hits; in the data active = inhibition above about 30%, passing the limit was not always enough;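 note: 0% = vehicle neutral wells and 100% = reference inhibitor wells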
# F508del corr: F508del CFTR correction, initial screen, CFBE line, single point. CFBE cells, YFP halide quenching; stimulated with forskolin plus potentiator P3; % fluorescence drop versus neutral controls. activity (quench increase), % at 7.58 µM. 350,000 compounds, 0.36% hits. AID 720511, 2013;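 active = mean added fluorescence quench of at least 8% versus neutral control, with both replicates also reaching 8%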;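 note: cells transiently co-express mutant CFTR-F508del with the halide-sensitive YFP; corrector assay measuring rescue of mutant channel to the surface after 24 h compound exposure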
# ERAP1 inh: human ERAP1 aminopeptidase inhibitors, primary screen, biochemical, single point, plate reader. Endoplasmic reticulum aminopeptidase 1 (Homo sapiens), Q9NZ08. recombinant ERAP1, Leu-AMC fluorescence, 60 min. inhibition, % at 10.7 µM. 340,000 compounds, 0.15% hits;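 active = mean replicate inhibition of at least 30%, or all replicates individually reaching that 30% level; inactive = mean below 30% and not every replicate reaching it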;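 note: 0% = neutral control wells and 100% = L-leucinethiol positive control wells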
# Ecoli rRNA inh: reduced GFP signal of wild-type E. coli, primary screen, bacterial rRNA inhibitor project, GFP/RFP fluorescence, OD600, single point. E. coli WT GFP vs humanized-ribosome RFP mutants, 24 h; active compounds read low; DMSO median 0, no signal -100. GFP signal change (wild-type ribosome), % (test concentration not listed). 350,000 compounds, 1.6% hits. AID 720706, 2013;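 active = significant combined selectivity score with lowered wild-type GFP, culture density cut under 30%, mutant RFP and density less affected; inactive = any of these conditions unmet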
# AlphaScreen ctr: AlphaScreen signal interference compounds, dose response, artefact control for ARNT-TACC3 interaction inhibitor project, biochemical, luminescence, cherry-pick. shares compounds with ARNT TACC3 PPI. His-ARNT PASB-GST AlphaScreen artifact counter-screen. AC50, µM (titrated, usually from 68 µM), for the others: at the highest dose activity change, negative = signal decrease. 1,200 compounds, 50% hits. AID 651705, 2012;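 active = every separate test run was called active for a drop in luminescence, with AC50 within twice the top valid dose, actives reach about 71 µM in these data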
# An asterisk follows results filed as active; x = no result given; + = active, no number; [ ] = remark or other dose.
SMILES,ARNT TACC3 PPI,PvdQ acylase,F508del corr,ERAP1 inh,Ecoli rRNA inh,AlphaScreen ctr
COC(=O)c1ccc2nc(-c3ccccc3)c(Cc3cccc(F)c3)n2c1,x,x,3,-1,-27,x
COc1ccc(-c2cc(C(=O)N3CCN(c4ccccn4)CC3)c3ccccc3n2)cc1,4,-7,x,x,x,x
CC(=O)Nc1cccc(Oc2nc(C(F)(F)F)nc3ccccc23)c1,-6,-13,-3,0,5,x
Cc1[nH][nH]c(=O)c1C(c1ccc(O)c(Br)c1)c1c(C)[nH][nH]c1=O,33*,-10,0,-3,14,-34%
COc1ccc2c3c([nH]c2c1)[C@@H](CO)N(C(=O)Nc1ccc(F)cc1)CC31CCN(C(=O)Nc2ccccc2)CC1,x,x,-1,x,-3,x
CC1CCCN(S(=O)(=O)c2ccc(C(=O)Nc3nnc(C4CC4)o3)cc2)C1 (stereo not given),51*,-18,0,-2,-50,65µM*
COc1cccc(/C=N/NC(=O)CNC(=O)c2ccncc2)c1O,56*,4,3,-1,-3,-12%
CC(=O)N1[C@@H]2c3cccc(=O)n3C[C@@H]2[C@@H](CO)[C@@H]1C(=O)NCc1ccccc1,x,x,x,x,-3,x
COc1ccccc1C#Cc1cnc2c(c1)C(=O)N([C@H](C)CO)C[C@H](C)[C@@H](CN(C)C(C)=O)O2,2,x,-1,-2,-8,x
O=C(NCc1ccc(F)cc1)[C@H]1[C@H](CO)[C@H]2Cn3c(cccc3=O)[C@H]2N1Cc1ccccn1,6,x,-5,2,0,x
O=C(N[C@H]1CC[C@@H](CCn2cc(-c3ccccc3)nn2)O[C@@H]1CO)c1cnccn1,+,x,-1,3,3,-3%[42 µM]
CC(C)C[C@H](NC(=O)N1CCn2c1nc1ccccc12)C(=O)N1CCCCC1,2,-13,-2,2,-3,x
COCC(=O)N1C[C@@H](C)[C@@H](OC)CN(C)C(=O)c2cc(NC(=O)NC(C)C)ccc2OC[C@H]1C,15,x,-4,3,1,x
O=C(NC(=S)Nc1cc([N+](=O)[O-])ccc1O)c1ccc2c(c1)OCO2,22,-7,3,-2,-27,x
COc1cc(/C=N/NC(=O)CSc2n[nH]c(=O)[nH]c2=O)cc(OC)c1O,57*,-1,4,-2,16,-37%
Cc1cc(=O)oc2c(CN3CCOCC3)c(O)ccc12,2,-17,-1,10,5,x
c1ccc(-c2cnnc(-c3ccccn3)n2)cc1,57*,4,-1,x,x,26µM*
Cc1noc(C)c1S(=O)(=O)Nc1ccc2c(c1)C(=O)N([C@@H](C)CO)C[C@@H](C)[C@@H](CN(C)S(C)(=O)=O)OCCCC[C@@H](C)O2,6,x,-3,-4,-2,x
Cc1nnc(-c2ccccc2)c(=O)n1/N=C/c1c(O)ccc2ccccc12,62*,12,x,x,x,64µM*
Cc1nc(S(=O)(=O)N2CCN(Cc3cccc(OCCO)c3)CC2)cn1C,-1,x,2,-4,x,x
N#Cc1ccc(CC(=O)c2ccccc2)[nH]c1=O,+,-3,-3,-1,50,-12%
Cc1cc(N)n2ncc(-c3ccc(Cl)cc3)c2n1,-1,-9,x,x,x,x
c1ccc(-c2nnc(-c3ccccn3)nc2NCC2CC2)cc1,x,x,x,x,x,1µM*
Cc1cc(C)c2sc(N(CCCN(C)C)C(=O)CN3C(=O)c4ccccc4C3=O)nc2c1,9,3,0,4,-5,x
CC1CCN(C(=O)COC(=O)c2ccc([N+](=O)[O-])o2)CC1,18*,-14,-1,0,15,-5%
SMILES,ARNT TACC3 PPI,PvdQ acylase,F508del corr,ERAP1 inh,Ecoli rRNA inh,AlphaScreen ctr
C[C@@H]1CN([C@H](C)CO)C(=O)Cc2cc(NC(=O)C3CC3)ccc2O[C@@H]1CN(C)Cc1ccncc1,1,x,0,-2,0,x
c1ccc(-c2cnc(-c3ccccn3)nn2)cc1,65*,-9,0,x,8,32µM*
COc1ccc(S(=O)(=O)N(C)C[C@H]2Oc3ccc(NS(C)(=O)=O)cc3C(=O)N([C@@H](C)CO)C[C@@H]2C)cc1,-3,x,1,5,-2,x
C[C@H]1CN([C@@H](C)CO)C(=O)Cc2cc(NC(=O)CCC(F)(F)F)ccc2O[C@H]1CN(C)C(=O)Nc1ccc(C(F)(F)F)cc1,-16,x,-2,x,3,x
Cc1ccc(S(=O)(=O)Cn2nnnc2C(c2ccccc2)N2CCN(c3ccccc3)CC2)cc1 (stereo not given),58*,-12,x,x,x,-33%
CCc1c(C)nc(Nc2nc(C)c3ccc(OC)cc3n2)[nH]c1=O,51*,-2,1,2,17,-37%
COc1ccc([N+](=O)[O-])cc1/C=N/NC(=O)CNC(=O)c1cccc(F)c1,51*,3,2,4,-23*,-12%
COC(=O)[C@@]1(Cc2ccccc2)[C@H]2C(=O)N(Cc3ccccc3)C(=O)[C@H]2[C@H]2CN=C(SCc3ccccc3)N21,-4,-10,2,0,-13,x
CC(C)C#Cc1cnc2c(c1)C(=O)N([C@H](C)CO)C[C@H](C)[C@H](CN(C)C(=O)CC1CC1)O2,-4,x,0,0,2,x
Cc1cc(=O)[nH]c(-n2ncc(C#N)c2N)n1,56*,2,-2,-1,8,-13%
C[C@@H]1CN([C@H](C)CO)S(=O)(=O)c2ccc(C#Cc3ccccn3)cc2O[C@@H]1CN(C)C(=O)C1CC1,51*,x,-4,1,-4,-5%[42 µM]
CC(=O)N1[C@@H]2c3ccc(-c4cncnc4)c(=O)n3C[C@H]1[C@H](CO)[C@H]2C(=O)NC1Cc2ccccc2C1,-5,x,-1,3,3,x
Cn1ccnc1-c1nc2ccccc2[nH]c1=O,71*,2,-1,9,10,-12%
Oc1cccc2c(-c3nn[nH]n3)ccnc12,68*,-11,-2,x,-4,10µM*
CC(C)(C)NC(=O)CC(CC(=O)O)c1ccccc1 (stereo not given),x,5,-1,0,14,x
c1ccc(-c2cnc(Nc3nc(-c4ccccn4)nnc3-c3ccccc3)s2)cc1,x,x,x,x,x,2.6µM*
O=C(Cc1ccccn1)N[C@H]1CC[C@H](CC(=O)N2CCCCC2)O[C@H]1CO,2,x,2,-1,2,x
Cc1cc(F)ccc1NS(=O)(=O)c1cccc2nsnc12,+,-8,-6,1,-10,-3%
Nc1ccc2nc(-c3ccccn3)[nH]c2c1,46*,-11,x,x,x,45µM*
COc1cc(/C=N/N(CCO)C2=NS(=O)(=O)c3ccccc32)cc(OC)c1OC,41*,-12,-6,1,-3,-40%
Cc1cc(C)c2nc(C)cc(N/N=C/c3ccc(O)cc3)c2c1,55*,-12,-13,7,-31,32µM*
